Reference: PubChem BioAssay (Tox21)
Results filed as inconclusive are left out. Active and inactive are the calls of the source. Unless noted, the call rests on the fitted dose curve; in most records, active means well fitted curve in the direction sought with a large enough effect in the repeat runs; inconclusive means weak or mixed curves; inactive means no such curve, though single readings can be large; an effect the other way counts as inactive or inconclusive.

Legend:
[1] = qHTS assay for small molecule agonists of the p53 signaling pathway (AID 651631; calls by dose curve; further: nearly all actives have a fitted effect of over 15% in size)
Summary of the method: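 Fluorescence intensity from cleaved LiveBLAzer B/G substrate (2 h, room temperature) served as the signal. Beforehand, HCT-116 reporter cells bearing p53 response elements were treated 16 h at 37 °C with DMSO-dissolved compounds.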

[2] = qHTS assay for small molecules that induce genotoxicity in human embryonic kidney cells expressing luciferase-tagged ATAD5 (AID 651632); further: nearly all actives have a fitted effect of over 15% in size
Summary of the method: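 HEK293T cells carrying luciferase-tagged ATAD5 were given compound or DMSO vehicle and incubated 16 hr at 37C, 5% CO2. Luciferase activity was read after 30 min at room temperature with Amplite; a rise signals genotoxic stress.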

[3] = qHTS assay for small molecule agonists of the p53 signaling pathway - cell viability (AID 651633; calls by dose curve;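 further: p53RE-bla HCT reporter cells with a stable beta-lactamase p53 reporter; series mostly up to about 83 µM; nearly all actives have a fitted effect of over 30% in size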)
Summary of the method: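 Viability counter-read: CellTiter-Glo luminescence (30 min, room temperature) in the same p53RE-bla plates. These plates had been exposed to compounds for 16 h at 37 C.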

[4] = qHTS assay for small molecules that induce genotoxicity in human embryonic kidney cells expressing luciferase-tagged ATAD5 - cell viability (AID 651634; calls by dose curve; further: nearly all actives have a fitted effect of over 25% in size)
Summary of the method: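 HEK293T cells carrying luciferase-tagged ATAD5, 2,000 cells/well, exposed to compound for 15.5 hr at 37C. Viability read as live-cell protease activity by CellTiter-Fluor fluorescence after 30 min at 37C.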

[5] = qHTS assay for small molecule disruptors of the mitochondrial membrane potential - cell viability (AID 720634; calls by dose curve;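 further: human HepG2 liver cancer cells; series mostly up to about 83 µM; nearly all actives have a fitted effect of over 20% in size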)
Summary of the method: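 HepG2 cells, 2,000 per well, attached overnight, then treated 1 hr at 37 C, 5% CO2. Viability read as ATP by CellTiter-Glo luminescence after 30 min at room temperature. Read in the same wells as the m-MPI membrane-potential dye assay.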

[6] = qHTS assay for small molecule disruptors of the mitochondrial membrane potential (AID 720635)
Summary of the method: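 Mitochondrial membrane potential tracked with Mito-MPS dye, red aggregates (ex 540/em 590 nm) against green monomers (ex 490/em 535 nm). Compound treatment 1 hr at 37C, dye 30 min in HepG2.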

[7] = qHTS assay to test for compound auto fluorescence at 535 nm (green) in HepG2 cells (AID 720675)
[8] = qHTS assay to test for compound auto fluorescence at 460 nm (blue) in HEK293 cells (AID 720678)
Summary of the method: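 Intrinsic compound fluorescence is recorded in live HEK293 cultures after overnight incubation at 37C, 5% CO2, using excitation 405 nm and emission 460 nm. Values are referenced to triamterene.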

[9] = qHTS assay to test for compound auto fluorescence at 535 nm (green) in HEK293 cells (AID 720680)
[10] = qHTS assay to test for compound auto fluorescence at 460 nm (blue) in HEK293 cell free culture (AID 720681)
Summary of the method: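 Blue fluorescence (Ex 405/Em 460 nm, triamterene-equivalent) was read immediately after pin transfer of compound or DMSO into medium (DMEM, 10% FBS) without cells.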

[11] = qHTS assay to test for compound auto fluorescence at 535 nm (green) in HEK293 cell free culture (AID 720682)
Summary of the method: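 Intrinsic compound fluorescence is measured in culture medium containing 10% FBS, with excitation at 485 nm and detection at 535 nm, referenced to fluorescein.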

[12] = qHTS assay to test for compound auto fluorescence at 590 nm (red) in HEK293 cell free culture (AID 720683)
Summary of the method: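 Red-channel autofluorescence of compounds in culture medium (DMEM, 10% FBS), no cells, measured at 540/590 nm. Rose Bengal sodium is the reference fluorophore for equivalence.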

[13] = qHTS assay to test for compound auto fluorescence at 460 nm (blue) in HepG2 cell free culture (AID 720685)
Summary of the method: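 Compound (23 nL) or DMSO pinned into cell-free MEM with 10% FBS; blue fluorescence read at 405/460 nm excitation/emission, expressed as auto-fluorescence equivalency to triamterene.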

[14] = qHTS assay to test for compound auto fluorescence at 535 nm (green) in HepG2 cell free culture (AID 720686)
[15] = qHTS assay to test for compound auto fluorescence at 460 nm (blue) in HepG2 cells (AID 720687)
Summary of the method: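 Blue-channel autofluorescence (Ex/Em 405/460 nm, triamterene-equivalent) was measured after 1 hr compound exposure at 37 C, 5% CO2. Cells were HepG2, plated overnight at 37 C in MEM plus 10% FBS.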

[16] = qHTS assay to test for compound auto fluorescence at 590 nm (red) in HepG2 cells (AID 720674)
Summary of the method: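 1 hr compound incubation on HepG2 cells, 37 C, 5% CO2; plate read ex 540 nm / em 590 nm; intensities reported as Rose Bengal sodium equivalents.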

[17] = qHTS assay to test for compound auto fluorescence at 590 nm (red) in HEK293 cells (AID 720679)
Summary of the method: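 Red autofluorescence, HEK293 cells: 2,000 cells/well; attach 4-5 hr 37C; add 23 nL cpd or DMSO; incubate o/n 37C 5% CO2; read Ex540/Em590; Rose Bengal sodium reference.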

[18] = qHTS assay to test for compound auto fluorescence at 590 nm (red) in HepG2 cell free culture (AID 720684)
Summary of the method: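 Steps: dispense MEM/10% FBS medium, no cells; pin compound or DMSO vehicle; read red channel, Ex/Em 540/590 nm. Output given as Rose Bengal sodium equivalents.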

[19] = molecular target: Glucocorticoid receptor (Homo sapiens) (UniProt P04150); assay: qHTS assay to identify small molecule agonists of the glucocorticoid receptor (GR) signaling pathway (AID 720691; active means well fitted activation curve with a large enough effect in the signal ratio in the repeat runs, not every such curve was filed as active; the % refers to the signal ratio)
Summary of the method: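 GR-bla HeLa cells carrying a GRE-driven beta-lactamase reporter, exposed to compounds for 18 h at 37 C. Reporter activation read as fluorescence after 2 h with LiveBLAzer B/G FRET substrate at room temperature.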

[20] = molecular target: Glucocorticoid receptor (Homo sapiens) (UniProt P04150); assay: qHTS assay to identify small molecule antagonists of the glucocorticoid receptor (GR) signaling pathway (AID 720692; active means well fitted inhibition curve with a large enough effect in the signal ratio in the repeat runs, not every such curve was filed as active; the % refers to the signal ratio)
Summary of the method: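 GR-bla HeLa cells carrying a GRE-driven beta-lactamase reporter received compound after 4 h plating, then dexamethasone (5 nM final). After 18 h at 37C, the FRET substrate was loaded for 2 h at room temperature and fluorescence read.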

Measured: Potency

Glucocorticoid receptor (Homo sapiens), sequence (P04150 whole entry, looked up): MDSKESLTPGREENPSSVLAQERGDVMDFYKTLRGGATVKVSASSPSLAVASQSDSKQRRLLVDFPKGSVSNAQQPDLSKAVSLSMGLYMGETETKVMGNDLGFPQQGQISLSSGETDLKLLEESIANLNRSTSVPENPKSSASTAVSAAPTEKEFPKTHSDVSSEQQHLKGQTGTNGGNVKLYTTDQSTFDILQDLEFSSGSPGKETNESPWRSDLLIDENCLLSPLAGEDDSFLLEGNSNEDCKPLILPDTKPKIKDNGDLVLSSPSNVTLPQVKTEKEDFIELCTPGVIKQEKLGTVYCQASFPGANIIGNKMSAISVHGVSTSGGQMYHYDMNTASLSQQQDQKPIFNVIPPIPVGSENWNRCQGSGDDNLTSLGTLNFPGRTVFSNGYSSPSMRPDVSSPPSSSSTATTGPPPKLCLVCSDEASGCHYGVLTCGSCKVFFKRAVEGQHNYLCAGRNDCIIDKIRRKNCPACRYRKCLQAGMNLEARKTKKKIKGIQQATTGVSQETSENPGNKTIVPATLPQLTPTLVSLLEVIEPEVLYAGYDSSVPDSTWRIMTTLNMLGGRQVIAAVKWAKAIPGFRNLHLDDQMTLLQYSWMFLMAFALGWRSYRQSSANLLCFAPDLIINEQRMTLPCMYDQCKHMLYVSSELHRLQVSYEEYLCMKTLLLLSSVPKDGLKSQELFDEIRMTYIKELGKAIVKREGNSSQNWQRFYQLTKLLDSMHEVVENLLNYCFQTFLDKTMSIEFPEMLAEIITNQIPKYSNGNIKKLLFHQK

Cc1ccc(N)nc1
not listed: [16] | [17] | [18] | [19] | [20]
inactive: all other assays above

O=C(O)P(=O)(O)O
not listed: [6] | [20]
inactive: all other assays above

CC(=O)OC1CCC(C(C)(C)C)CC1 (stereo not given)
not listed: [6]
inactive: all other assays above

Cc1ccc2cccnc2c1
not listed: [6]
inactive: all other assays above

CCN(CC)CC
not listed: [6] | [18]
inactive: all other assays above

O=C(O)CCCCCCCCCC(=O)O
not listed: [6]
inactive: all other assays above

CC(C)(O)CCCC1=CCC(C=O)CC1 (stereo not given)
not listed: [6]
inactive: all other assays above

CCC(C)SSC(C)CC (stereo not given)
not listed: [6]
inactive: all other assays above

CC(C)(C)OC=O
not listed: [6]
inactive: all other assays above

CC(=O)Oc1ccc(C(C)=O)cc1
not listed: [6] | [17] | [19] | [20]
inactive: all other assays above

CCCC(=O)OC
not listed: [16] | [17] | [18] | [19] | [20]
inactive: all other assays above

O=S(=O)(O)CC(O)CCl (stereo not given)
not listed: [6] | [19] | [20]
inactive: all other assays above

CC12CCCC=C1C(=O)OC2=O (stereo not given)
not listed: [6] | [17] | [19] | [20]
inactive: all other assays above

CCN1CCN(C(=O)N[C@@H](C(=O)N[C@@H]2C(=O)N3C(C(=O)O)=C(CSc4nnnn4C)CS[C@H]23)c2ccc(O)cc2)C(=O)C1=O
not listed: [6] | [17] | [19] | [20]
inactive: all other assays above

COC(C)(C)CC(C)=O
not listed: [6] | [20]
inactive: all other assays above

CCCCCCC(O)CO (stereo not given)
not listed: [6]
inactive: all other assays above

CN(C)CCc1c[nH]c2ccc(C[C@H]3COC(=O)N3)cc12
not listed: [6] | [18]
inactive: all other assays above

Cc1ccc(O)c(C(=O)c2ccccc2)c1
not listed: [6] | [17] | [19] | [20]
inactive: all other assays above

O=C1Nc2ccccc2C1=O
not listed: [6]
inactive: all other assays above
